Experimental data: the supplement of paper PMC13380429

System: Vero E6 infected with SARS-CoV-2
Assay: inhibition of SARS-CoV-2 cytopathic effect; higher = more antiviral protection, active = above 15
Details: 48 h

Measured: inhibition of SARS-CoV-2 cytopathic effect

O=C(O)CCNc1cc(N2CCc3ccccc3CC2)nc(-c2ccccn2)n1
inactive: 1 nM -2.6% | 8.33 nM 1.21% | 100 nM 0.26% | 833.33 nM -1.21% | 10000 nM 0.82%

O=c1[nH]c2ccccc2n1C1CCN(CCOc2ccccc2)CC1 [oxiperomide]
inactive: 1 nM -1.51% | 8.33 nM -1.1% | 100 nM -2.1% | 833.33 nM -0.51% | 10000 nM 2.21%

CCC(=O)O[C@]1(C(=O)CCl)[C@@H](C)C[C@H]2[C@@H]3C[C@H](F)C4=CC(=O)C=C[C@]4(C)[C@@]3(F)[C@@H](O)C[C@@]21C [halobetasol-propionate]
inactive: 1 nM -3.17% | 8.33 nM -1.89% | 100 nM -2.65% | 833.33 nM 1.32% | 10000 nM 4.68%

CCOC(=O)Nc1nc2ccccc2[nH]1 [lobendazole]
inactive: 1 nM -9.74% | 8.33 nM -7.4% | 100 nM -4.73% | 833.33 nM -6.72% | 10000 nM -11.2%

C[C@@H]1Cc2c([nH]c3ccccc23)[C@@H](c2c(F)cc(/C=C/C(=O)O)cc2F)N1CC(C)(C)F
inactive: 1 nM 0.69% | 8.33 nM 1.08% | 100 nM -2.47% | 833.33 nM -1.93% | 10000 nM -3.78%

CCOc1ccc2ccccc2c1C(=O)N[C@@H]1C(=O)N2[C@@H]1SC(C)(C)[C@@H]2C(=O)O [nafcillin]
inactive: 1 nM -2.44% | 8.33 nM 1.27% | 100 nM -1.26% | 833.33 nM -1.73% | 10000 nM -0.95%

CCCN(CCC)C1Cc2cc(OC)c(OC)cc2C1
inactive: 1 nM -0.72% | 8.33 nM -0.86% | 100 nM -2.03% | 833.33 nM 0.79% | 10000 nM -2.36%

CCC(=O)OCN1C(=O)C=CC1=O
inactive: 1 nM -0.55% | 8.33 nM 0.83% | 100 nM 0.41% | 833.33 nM 1.73% | 10000 nM 1.22%

Nn1cnc2cc3ccccc3cc2c1=O [centazolone]
inactive: 1 nM -0.59% | 8.33 nM 0.85% | 100 nM 0.4% | 833.33 nM -1.41% | 10000 nM 0.93%

COc1ccccc1Oc1c(NS(=O)(=O)c2ccc(C)cn2)nc(-c2ccncc2)nc1OC
inactive: 1 nM 1.47% | 8.33 nM 2.09% | 100 nM 1.19% | 833.33 nM 2.9% | 10000 nM -4.64%

O=C(O)[C@H]1CC[C@H](c2cc3cccnc3c(-c3cccc(F)c3)n2)CC1
inactive: 1 nM -3.3% | 8.33 nM -2.36% | 100 nM -0.1% | 833.33 nM 0.23% | 10000 nM 1.21%

Oc1ccc(Cl)cc1Cc1cc(Cl)ccc1O [dichlorophen]
inactive: 1 nM -4.53% | 8.33 nM 0.22% | 100 nM -2.85% | 833.33 nM -2.86% | 10000 nM 1.46%

NS(=O)(=O)c1cc2c(cc1Cl)N=CNS2(=O)=O [chlorothiazide]
inactive: 1 nM 0.29% | 8.33 nM 0% | 100 nM -0.95% | 833.33 nM -0.05% | 10000 nM -0.76%

CC(O)Cn1cnc2c1c(=O)n(C)c(=O)n2C (stereo not given) [Proxyphylline]
inactive: 1 nM -1.14% | 8.33 nM -0.86% | 100 nM -0.81% | 833.33 nM -0.51% | 10000 nM 0.19%

CCOC(=O)c1ccc(NC2CCCCC2)c(N)c1 [ferrostatin-1]
inactive: 1 nM 0.05% | 8.33 nM 3.56% | 100 nM 2.61% | 833.33 nM 2.6% | 10000 nM 2.1%

NCCCC(O)(P(=O)(O)O)P(=O)(O)O [alendronate]
inactive: 1 nM -2.08% | 8.33 nM -1.44% | 100 nM 0.15% | 833.33 nM -0.56% | 10000 nM -0.44%

O=C(O)CCCC[C@@H]1SC[C@@H]2NC(=O)N[C@@H]21 [biotin]
inactive: 1 nM 1.38% | 8.33 nM 1.22% | 100 nM -1.51% | 833.33 nM 0.93% | 10000 nM 1.95%

COC(=O)[C@H]1[C@H]2C[C@@H]3c4[nH]c5cc(OC)ccc5c4CCN3C[C@H]2C[C@@H](OC(=O)c2cc(OC)c(OC)c(OC)c2)[C@@H]1OC [reserpine]
inactive: 1 nM 1.33% | 8.33 nM 3.05% | 100 nM 0.71% | 833.33 nM 3.56% | 10000 nM 7.95%

CCCNC(=O)N1N=C(c2ccc(N)cc2)c2cc3c(cc2C1C)OCO3 (stereo not given)
inactive: 1 nM -4.65% | 8.33 nM -0.41% | 100 nM 1.6% | 833.33 nM 0.9% | 10000 nM 4.48%
